Assay [1] is described as follows: qHTS to identify inhibitors of the type 1 interferon - major histocompatibility complex class I in skeletal muscle: primary screen against the NCATS Pharmaceutical Collection (AID 1347407).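 Also: luminescence of HiBiT knocked into endogenous HLA-B as interferon-induced MHC class I level; % is scaled to controls: 0 for no effect and ±100 for the full control effect.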 An outline of the steps:
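HLA-B HiBiT myoblasts, dexamethasone-free growth medium + 4 ng/ml IFN-b; compounds pinned 1 h after seeding, […] from 46 uM; 24 h, 37 C, 5% CO2; lytic HiBiT detection, 10 min RT, luminescence.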
(In general: Quantitative high-throughput screening tests each substance at several concentrations.)

Assay [2] is described as follows: qHTS to identify inhibitors of the type 1 interferon - major histocompatibility complex class I in skeletal muscle: primary screen against the NCATS Mechanism Interrogation Plate v5.0 (MIPE) Libary (AID 1347411).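 Also: plate controls were vehicle for no effect and reference inhibitor for full effect; nearly all actives have a fitted effect of over 65% in size.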 Summed up: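 HLA-B HiBit myoblasts, dexamethasone-free medium + 4 ng/ml IFN-b, 24 h compound, 11-pt 1:3 from 46 uM final. Readout: Nano-Glo HiBiT lytic luminescence after 10 min lysis, RT.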

For assay [3], the target named is Protein phosphatase 1D (Homo sapiens) (UniProt O15297). Briefly: RapidFire Mass Spectrometry qHTS Assay for Modulators of WT P53-Induced Phosphatase 1 (WIP1) (AID 1347424).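 Also: series mostly up to about 63 µM; plate controls were DMSO wells for no effect and GSK830371 inhibitor control at 10 µM for full effect.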 Summed up:
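RapidFire MS readout of dephosphorylated VEPPL-S-QETFS product, with 1 uM isotope-labelled peptide standard. Reaction: 10 nM WIP1, 2 uM phosphopeptide substrate, 5 min, room temperature, after 1 h compound preincubation; stopped with 0.5% formic acid.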

For assay [4] the target is unchanged. The assay can be described thus: Rhodamine-PBP qHTS Assay for Modulators of WT P53-Induced Phosphatase 1 (WIP1) (AID 1347425). Also: % of control where 0% means no effect. Summed up:
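The read-out is the change in Rhodamine-PBP fluorescence (f1 - f0, ex 525/em 598 nm) as Pi is released, read each minute for 11 min. Final reaction: 5 nM WIP1, 10 uM phosphopeptide VEPPL-pS-QETFS, 10 uM Rh-PBP, 50 mM Tris-HCl pH 7.5, 30 mM MgCl2. Compound was preincubated with enzyme for 1 hour at room temperature.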

Assay [5] in a line: Primary qHTS for inhibitors of La Crosse Virus (LACV) - induced cell death in SH-SY5Y cells (AID 1508616).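 Also: top concentration of the series differs between compounds; 0% = infected DMSO wells and 100% = uninfected DMSO wells; higher means more rescue of cells from virus-induced death.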 Summed up: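 Cytopathicity rescue screen: compounds pinned onto SH-SY5Y cells, which are then infected with LACV (MOI 0.01) and held 6 days at 37C. Percent activity is scaled between infected DMSO control and uninfected DMSO control.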
For assay [6], the target named is Calcium and integrin-binding protein 1 (Homo sapiens) (UniProt Q99828). The assay can be described thus: Primary qHTS for Identification of Calcium Integrin Binding Protein 1 (CIB1) Competitor (AID 1508620). Also: top concentration of the series differs between compounds; % is scaled to controls: 0 for no effect and ±100 for the full control effect. Summed up: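 Fluorescence polarization competition: GST-tagged CIB1 (1 uM final) preincubated with compound 15 min at room temperature, then FITC-labelled alphaIIb peptide (100 nM final) added. After 15 min at room temperature, polarization read at Ex 480/Em 540.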
Chain of Calcium and integrin-binding protein 1 (Homo sapiens) (Q99828 whole entry, looked up): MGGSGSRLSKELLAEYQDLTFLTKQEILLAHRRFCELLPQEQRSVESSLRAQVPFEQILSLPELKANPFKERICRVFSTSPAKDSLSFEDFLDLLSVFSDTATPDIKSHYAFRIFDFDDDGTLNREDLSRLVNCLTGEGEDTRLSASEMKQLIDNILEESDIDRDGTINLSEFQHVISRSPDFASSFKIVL

A short description of assay [7]: Primary qHTS for small molecule stabilizers of the endoplasmic reticulum resident proteome: Secreted ER Calcium Modulated Protein (SERCaMP) assay (AID 1508630). Also: % is scaled to controls: 0 for no effect and ±100 for the full control effect. An outline of the steps: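 The SH-SY5Y reporter protocol was run at 3 concentrations up to 38.3 uM (primary) or 11 concentrations (follow-up): 16 h compound, 100 nM thapsigargin for 4 h, then extracellular luciferase luminescence.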

A short description of assay [8]: A High-Content qHTS Against Drug Library for the Identification of Small Molecules that Inhibit DYT1 Early Onset Primary Dystonia-Associated Cell Pathology (AID 1645839; calls by dose curve; also: series mostly up to about 46 µM). Summed up:
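Cells were seeded and left for 24 h, then dosed with compound alongside tetracycline induction of mutant EGFP-TorsinA. They were incubated for 48 h, fixed in 4% paraformaldehyde, permeabilized and imaged for mislocalization (%pathology) and cell count.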

Assay [9] addresses Cytochrome P450 2D6 (Homo sapiens) (UniProt P10635). The assay can be described thus: Cytochrome P450 family 2 subfamily D member 6 (CYP2D6) small molecule antagonists: luciferase biochemical (cell-free) qHTS assay (AID 1645840; active = well fitted curve in the direction sought with a large enough effect in the repeat runs; an effect the other way counts as inactive or inconclusive; also: nearly all actives have a fitted effect of over 55% in size; also: potency is read from the fitted curve at half-maximal effect). An outline of the steps: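 P450-Glo CYP2D6 system: proluciferin substrate converted by enzyme to luciferin, read by luminescence proportional to activity. Enzyme-substrate mix with compound 10 min at room temperature, then NADPH regeneration 1 h before detection reagent.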

For assay [10], the target named is Cytochrome P450 2C9 (Homo sapiens) (UniProt P11712). The assay can be described thus: Cytochrome P450 family 2 subfamily C member 9 (CYP2C9) small molecule antagonists: luciferase biochemical (cell-free) qHTS assay (AID 1645842; active = well fitted curve in the direction sought with a large enough effect in the repeat runs; an effect the other way counts as inactive or inconclusive; also: nearly all actives have a fitted effect of over 55% in size; also: potency is read from the fitted curve at half-maximal effect). Summed up:
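P450-Glo CYP2C9 system: proluciferin substrate with enzyme in mix containing 0.4% BSA, 10 min at room temperature, then NADPH regeneration solution added and incubated 1 h at 37C. Detection reagent stopped reaction; luminescence read after 20 min as RLU.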

Assay [11] in a line: Primary qHTS for inhibitors of nuclear receptor binding SET domain protein 2 (NSD2) in an isogenic RCH-ACV NSD2 p.E1099K mutant (9B) (AID 1645876). Also: % is scaled to controls: 0 for no effect and ±100 for the full control effect; nearly all actives have a fitted effect of over 70% in size.
Assay [12] is described as follows: Primary qHTS for inhibitors of nuclear receptor binding SET domain protein 2 (NSD2) in an RCH-ACV wild type WT cells (2C) (AID 1645877). Also: nearly all actives have a fitted effect of over 70% in size.
Assay [13] can be described thus: Counterscreen qHTS for small molecule stabilizers of the endoplasmic reticulum resident proteome: GLuc-NoTag assay (AID 1508627).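 Also: SH-SY5Y cells given compound then 100 nM thapsigargin to empty ER calcium; series mostly up to about 76 µM; 0% = thapsigargin alone and -100% = DMSO vehicle control.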 An outline of the steps:
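Counterscreen line: SH-SY5Y-GLuc-NoTag. Seed, 5 h; compound, 19 h; thapsigargin 100 nM, 4 h; 37C/5% CO2. Readout: secreted GLuc luminescence, coelenterazine 0.07x final, no lysis.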
(In general: Counterscreens check selectivity or assay interference.)

Assay [14] in a line: Confirmatory qHTS for small molecule stabilizers of the endoplasmic reticulum resident proteome: Secreted ER Calcium Modulated Protein (SERCaMP) assay (AID 1508628). Also: series mostly up to about 76 µM; % is scaled to controls: 0 for no effect and ±100 for the full control effect; nearly all actives have a fitted effect of over 40% in size. An outline of the steps:
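GLuc-SERCaMP-expressing SH-SY5Y cells, pretreated 16 h with compound, are challenged with thapsigargin to empty ER calcium stores; after 4 h, coelenterazine is added directly to the medium and luminescence is imaged.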

Assay [15] is described as follows: Cell Viability qHTS for small molecule stabilizers of the endoplasmic reticulum resident proteome (AID 1508629).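 Also: compound exposure about 46 h in total before the viability read; % is scaled to controls: 0 for no effect and ±100 for the full control effect.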 The following applies: cell viability counter-screen, 100 nM thapsigargin for final 4 h. From the text: Assay Provider: Brandon K. Harvey Ph.D.
National Institute on Drug Abuse, National Institutes of Health, Baltimore, MD
Endoplasmic reticulum (ER) dysregulation is associated with human pathologies including neurodegenerative, cardiovascular, muscular, and diabetic conditions. Maintenance of ER calcium is critical for functions of the ER and its depletion can lead to loss of ER resident proteins, in a process termed exodosis. Therapeutic compounds capable of attenuating the redistribution of ER proteins under pathological conditions may slow or stop disease progression. To identify such compounds, we performed a quantitative high-throughput screen (qHTS) using the SERCaMP assay, which monitors secretion of ER resident proteins triggered by calcium depletion.
SERCaMP was initially developed as a reporter of ER calcium homeostasis using a Gaussia luciferase with a modified signal peptide and carboxy-terminus (GLuc-SERCaMP), modifications that confer secretion of the reporter in response to ER calcium depletion (Henderson et al., 2014). The assay was used to screen 9,501 compounds, including a collection of drugs approved by the FDA (US), EMA (EU), NHI (Japan), and HC (Canada) regulatory agencies (Huang et al., 2011). Since the SERCaMP reporter reflects the exodosis phenomenon (Trychta et al., 2018a), compounds identified in the screen have the potential to prevent exodosis by different mechanisms such as stabilizing ER calcium or augmenting ERS retrieval.
1. Henderson, M.J., Wires, E.S., Trychta, K.A., Richie, C.T., and Harvey, B.K. (2014). SERCaMP: a carboxy-terminal protein modification that enables monitoring of ER calcium homeostasis. Mol Biol Cell 25, 2828-2839.
2. Huang, R., Southall, N., Wang, Y., Yasgar, A., Shinn, P., Jadhav, A., Nguyen, D.T., and Austin, C.P. (2011). The NCGC pharmaceutical collection: a comprehensive resource of clinically approved drugs enabling repurposing and chemical genomics. Sci Transl Med 3, 80ps16.
3. Trychta, K.A., Back, S., Henderson, M.J., and Harvey, B.K. (2018a). KDEL Receptors Are Differentially Regulated to Maintain the ER Proteome under Calcium Deficiency. Cell Rep 25, 1829-1840 e1826.
SEQUENCE No. (1, 2, 3, etc.); […] (e.g., Cells, Incubation, Reagent, etc.); VALUE and DESCRIPTION.
1; Reagent; 5 uL; 1000 SH-SY5Y cells per wells
3; Compound; 23 nL; Control inhibitor / compound library
5; Reagent; 100 nM; Thapsigargin
7; Reagent; 5 uL; CellTiter-Glo (Promega)
8; Time; 10 min; room temperature
9; Detection; Luminescence; ViewLux imaging system
NOTES (numbers refer to sequence above)
1; SH-SY5Y human neuroblastoma cells stably expressing GLuc-SERCaMP (SH-SY5Y-GLuc-ASARTDL) cells were seeded in 1,536 well white tissue culture treated plates (Corning, Cat# 7464) in DMEM-high glucose-sodium pyruvate (ThermoFisher Scientific, Cat #10569) supplemented with 10% bovine growth serum (Hyclone), 10 U/ml penicillin (Gibco), 10 ug/ml streptomycin (Gibco), and 20 mM HEPES.
2; Assay plates were incubated for 5 hr at 37C in a humidified incubator containing 5% CO2.
3; qHTS libraries (23 nl, final concentrations of 1.53 uM, 7.67 uM, 38.3 uM) or controls (neutral control: DMSO, positive control: dantrolene) were added using a Kalypsis pin-tool Robotic System equipped with 1536 pinheads.
4; Cells were then incubated for 42 hours at 37C, 5% CO2. […]
7; Cell viability was measured using the CellTiter-Glo Luminescent Cell Viability Assay (Promega). […]
9; Luminescence was measured using a ViewLux CCD imaging system (Perkin Elmer) equipped with clear filters.

Assay [16] deals with Cytochrome P450 3A4 (Homo sapiens) (UniProt P08684). The assay can be described thus: Cytochrome P450 family 3 subfamily A member 4 (CYP3A4) small molecule antagonists: luciferase qHTS assay (AID 1645841; active = well fitted curve in the direction sought with a large enough effect in the repeat runs; an effect the other way counts as inactive or inconclusive; also: nearly all actives have a fitted effect of over 45% in size). Summed up:
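P450-Glo CYP3A4 enzyme with proluciferin substrate preincubated 10 min with compound at room temperature, then NADPH regeneration 1 h. Luciferin detection reagent added for 20 min; luminescence recorded. Ketoconazole positive control.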

Results filed as inconclusive are left out. Unmarked numbers belong to inactive results. Active and inactive are the calls of the source. Unless noted, calls follow the shape of the dose curve; as a rule, active = well fitted curve in the direction sought with a large enough effect; inconclusive = small, poorly fitted or top-dose-only effect, or another doubt; inactive = no such curve, though single readings can be large; an effect the other way counts as inactive or inconclusive.

Chain of Cytochrome P450 2C9 (Homo sapiens) (P11712 whole entry, looked up): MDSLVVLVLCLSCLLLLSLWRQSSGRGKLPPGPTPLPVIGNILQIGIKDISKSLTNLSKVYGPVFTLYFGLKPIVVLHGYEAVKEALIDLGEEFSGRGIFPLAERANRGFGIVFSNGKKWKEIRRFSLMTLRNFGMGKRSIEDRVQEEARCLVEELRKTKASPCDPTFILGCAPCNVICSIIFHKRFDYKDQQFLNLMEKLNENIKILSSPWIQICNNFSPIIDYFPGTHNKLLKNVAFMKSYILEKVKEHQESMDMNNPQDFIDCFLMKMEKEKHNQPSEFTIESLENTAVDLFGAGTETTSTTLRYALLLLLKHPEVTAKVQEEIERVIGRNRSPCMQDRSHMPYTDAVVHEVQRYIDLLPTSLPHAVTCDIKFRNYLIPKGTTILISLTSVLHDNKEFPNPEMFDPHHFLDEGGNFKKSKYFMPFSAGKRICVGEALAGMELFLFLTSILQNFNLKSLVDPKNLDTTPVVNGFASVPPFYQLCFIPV
Chain of Cytochrome P450 2D6 (Homo sapiens) (P10635 whole entry, looked up): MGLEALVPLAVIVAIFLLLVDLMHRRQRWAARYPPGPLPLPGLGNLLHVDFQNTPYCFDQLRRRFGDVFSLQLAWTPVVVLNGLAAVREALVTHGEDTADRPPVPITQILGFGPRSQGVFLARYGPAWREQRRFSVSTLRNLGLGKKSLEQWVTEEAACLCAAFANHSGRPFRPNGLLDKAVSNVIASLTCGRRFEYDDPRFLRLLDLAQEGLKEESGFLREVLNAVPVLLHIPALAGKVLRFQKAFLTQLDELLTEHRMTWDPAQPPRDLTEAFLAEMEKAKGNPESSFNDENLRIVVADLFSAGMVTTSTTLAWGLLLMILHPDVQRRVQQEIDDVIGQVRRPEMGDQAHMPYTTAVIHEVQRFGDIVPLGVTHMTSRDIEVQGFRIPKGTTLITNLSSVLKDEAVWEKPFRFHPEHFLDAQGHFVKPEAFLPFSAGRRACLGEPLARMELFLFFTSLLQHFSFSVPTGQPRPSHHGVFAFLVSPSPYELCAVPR
Chain of Protein phosphatase 1D (Homo sapiens) (O15297 whole entry, looked up): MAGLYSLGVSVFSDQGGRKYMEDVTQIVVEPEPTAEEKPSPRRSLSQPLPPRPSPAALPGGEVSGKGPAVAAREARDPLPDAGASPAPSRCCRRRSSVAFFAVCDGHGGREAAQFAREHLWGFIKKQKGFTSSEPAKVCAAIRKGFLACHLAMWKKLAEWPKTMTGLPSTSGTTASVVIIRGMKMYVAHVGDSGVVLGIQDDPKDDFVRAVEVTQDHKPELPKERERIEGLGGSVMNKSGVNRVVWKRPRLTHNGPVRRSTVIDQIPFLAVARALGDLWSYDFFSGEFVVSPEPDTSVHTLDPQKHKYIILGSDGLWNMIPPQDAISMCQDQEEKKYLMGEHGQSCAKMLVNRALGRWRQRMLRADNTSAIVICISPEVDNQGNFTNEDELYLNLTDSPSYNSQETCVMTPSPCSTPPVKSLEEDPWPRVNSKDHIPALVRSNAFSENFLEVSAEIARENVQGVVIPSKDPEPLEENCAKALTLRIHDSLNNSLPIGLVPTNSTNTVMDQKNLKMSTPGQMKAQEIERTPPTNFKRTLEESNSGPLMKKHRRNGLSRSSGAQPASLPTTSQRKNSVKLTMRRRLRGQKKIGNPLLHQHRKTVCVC
Chain of Cytochrome P450 3A4 (Homo sapiens) (P08684 whole entry, looked up): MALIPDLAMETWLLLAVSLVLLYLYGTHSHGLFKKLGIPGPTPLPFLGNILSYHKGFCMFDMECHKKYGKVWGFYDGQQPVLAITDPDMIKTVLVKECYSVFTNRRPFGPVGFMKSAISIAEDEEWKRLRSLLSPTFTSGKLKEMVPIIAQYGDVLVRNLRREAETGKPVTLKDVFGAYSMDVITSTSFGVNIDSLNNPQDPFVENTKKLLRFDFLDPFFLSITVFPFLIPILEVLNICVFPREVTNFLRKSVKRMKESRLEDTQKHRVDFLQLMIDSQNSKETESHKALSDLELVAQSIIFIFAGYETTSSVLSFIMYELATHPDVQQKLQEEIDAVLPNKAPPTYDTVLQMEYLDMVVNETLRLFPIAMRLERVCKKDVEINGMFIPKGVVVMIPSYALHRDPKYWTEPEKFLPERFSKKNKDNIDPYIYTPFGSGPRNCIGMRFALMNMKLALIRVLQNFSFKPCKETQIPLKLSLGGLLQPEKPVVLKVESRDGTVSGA

Turning to `OCCN1C[C@H](O)[C@@H](O)[C@H](O)[C@H]1CO`, the compound was classed as inactive in assay [1], in [2], in assay [3], in assay [4], in assay [5] and in [6]. In assay [7], the outcome was inactive. For the same compound, the Potency entry in [8], in assay [9], in assay [10], in assay [11] and in [12] was “inactive” throughout.

On to `CN1C(=O)CC(c2ccccc2)C1=O` (stereo not given), for which the call in assay [1], in [3], in [4], in [5], in [6] and in assay [7] was inactive. The Potency result in assay [8], in [9], in assay [10] and in [11] was “inactive” each time.

In the case of `CCCC(O)C(CC)CO` (stereo not given), the call in [1], in assay [3], in assay [4], in assay [5], in assay [6] and in [13] was inactive. Also, the Potency result in assay [14], in [9], in [10], in [11] and in assay [12] was “inactive” in each case. In addition, the max response in assay [15] was 29.3%.

As for `Cc1ccsc1C(=CCCN1CCC[C@@H](C(=O)O)C1)c1sccc1C`, the compound was classed as inactive in assay [1], in [2], in assay [4], in [5] and in assay [6]. Moreover, the Potency result in assay [8], in assay [9], in [10] and in assay [11] was “inactive” each time.

For the compound `CC(=O)NS(=O)(=O)c1ccc(N)cc1`, the call in assay [1], in assay [3], in assay [4], in assay [5], in assay [6] and in assay [7] was inactive. In assay [16], the call was inactive. For the same compound, the Potency result in assay [8], in assay [9] and in assay [11] was “inactive” in each case.

Turning to `C/C=C/C(=O)N(CC)c1ccccc1C`, the result in assay [1], in assay [2], in [3], in assay [4], in assay [5] and in assay [6] was inactive. In [16], the compound was called inactive. Also, the Potency entry in assay [8], in assay [9], in assay [10] and in assay [11] was “inactive” throughout.

Regarding `NNC(=O)CP(=O)(c1ccccc1)c1ccccc1`, the compound was classed as inactive in [1], in assay [3], in [4], in assay [5], in assay [6] and in assay [7]. The Potency entry in [8] and in assay [9] was “inactive” each time. Moreover, in assay [10], the Potency was 15.5 µM (active).

As for `O=C(O)/C=C/c1ccc(Cn2ccnc2)cc1`, the outcome in [1], in assay [2], in assay [3], in [4], in assay [5] and in assay [6] was inactive. The Potency result in assay [8], in assay [9], in [11] and in assay [12] was “inactive” throughout.

With `O=C(/C=C/c1ccc(O)c(O)c1)O[C@@H]1C[C@@](OC(=O)/C=C/c2ccc(O)c(O)c2)(C(=O)O)C[C@@H](O)[C@@H]1O`, the compound was classed as inactive in [1], in [3], in assay [4], in assay [5], in [6] and in assay [7]. The Potency result in assay [8], in assay [9] and in [10] was “inactive” in each case.

Take `Cn1cc(C(=O)[C@@H]2CCc3nc[nH]c3C2)c2ccccc21`: the outcome in assay [1], in [3], in [4], in assay [5], in assay [6] and in assay [13] was inactive. The max response in assay [15] was 11.5%. Moreover, the Potency entry in assay [8] and in assay [10] was “inactive” throughout. Also, the Potency in [9] was 12.3 µM (active).

On to `CCCCCCCCCCCCCCCCN`, for which the result in assay [1], in [3], in [4], in assay [5], in [6] and in [7] was inactive. For the same compound, in [16], the call was inactive. Moreover, the Potency result in [8], in assay [9] and in assay [10] was “inactive” each time.

As for `Cc1onc(-c2ccccc2)c1-c1ccc(S(N)(=O)=O)cc1`, the result in [1], in assay [2], in assay [3], in assay [4], in assay [5] and in assay [6] was inactive. The result in assay [7] was inactive. In addition, the Potency result in assay [8] is “inactive”.

Values taken from PubChem BioAssay (NCATS).
